Test results as given in PubChem BioAssay (EPA / NIEHS).
Inconclusive results are not listed. A structure can be active in one record and inactive in another. Activity calls are given as the source filed them. How the source made its calls, unless noted: active means hit-call score of the fitted dose curve at least 0.9, where 1 is the maximum; inactive means score below 0.9.

Columns and labels:
DIO2 (gene 1734) = assay: CCTE_GLTED_hDIO2: CCTE's human Deiodinase 2 (DIO2) Inhibition Assay, Great Lakes Toxicology and Ecology Division (GLTED) Lab (AID 2284050; active means hit-call score of the fitted dose curve at least 0.9, where 1 is the maximum)
Outline: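 Iodide released by human deiodinase 2 over 3 h with test chemical, measured spectrophotometrically via Sandell-Kolthoff cerium/arsenic reaction. Run n=3; inhibition referenced to DMSO.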

[1] = CCTE_Shafer_MEA_dev_burst_rate: CCTE's Neural Network Formation Assay for Burst Rate, Shafer Lab (AID 2284042);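 on AC50: potency for loss of burst rate below DMSO control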
Outline: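 Exposure ran continuously over 12 days of network development in rat cortical cultures, with compound refreshed during full media changes on DIV 5 and 9. Single-electrode bursts per recording time, well-mean over active electrodes, trapezoidal AUC across days 5–12, fitted downward relative to DMSO.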

[2] = CCTE_Shafer_MEA_dev_bursting_electrodes_number: CCTE's Neural Network Formation Assay for Number of Bursting Electrodes, Shafer Lab (AID 2284043; active means hit-call score of the fitted dose curve at least 0.9, where 1 is the maximum;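 on AC50: potency is for loss of bursting electrodes relative to DMSO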)
Outline: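 Number of electrodes reaching ≥1 burst every 2 min was recorded at DIV 5, 7, 9 and 12 and collapsed as trapezoidal area under the curve. Cultures were rat cortical neurons on MEA plates, dosed continuously from plating with medium and treatment refreshed on DIV 5 and 9.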

[3] = CCTE_Shafer_MEA_dev_per_burst_interspike_interval: CCTE's Neural Network Formation Assay for Burst Interspike Interval, Shafer Lab (AID 2284044);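 further: mean spike spacing inside bursts as AUC over recordings on days 5 7 9 12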;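 on AC50: potency for a decrease of within-burst interspike interval below DMSO level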
Outline: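 Neurons from rat cortex plated onto PEI-coated MEA wells with laminin […] at 1.5 x 10^5 cells/well, then treated from day 0. Media and compound fully replaced on DIV 5 and 9. Extracellular spontaneous firing recorded four times; interspike interval per burst summarised as AUC.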

[4] = CCTE_Shafer_MEA_dev_burst_duration_mean: CCTE's Neural Network Formation Assay for Mean Burst Duration, Shafer Lab (AID 2284045);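 on AC50: curve fitted for loss meaning shorter burst duration than DMSO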
Outline: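 Mean single-electrode burst duration (first to last spike), averaged over bursting electrodes per well, then integrated as area-under-curve across recordings at days 5, 7, 9 and 12. Rat cortical cultures on MEAs, compound present from plating, refreshed at feeds.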

[5] = CCTE_Shafer_MEA_dev_interburst_interval_mean: CCTE's Neural Network Formation Assay for Mean Interburst Interval, Shafer Lab (AID 2284046);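 further: well-mean interburst interval of bursting electrodes as AUC over four recording days; curve fitted for decrease in interburst interval relative to DMSO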
Outline: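 Primary rat cortical neurons on PEI-coated 48-well MEA plates (laminin added with cells at plating) (16 electrodes/well), exposed from plating day 0 with renewal at DIV 5 and 9. Mean inter-burst interval averaged over bursting electrodes, AUC across days 5, 7, 9, 12; DMSO baseline.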

[6] = CCTE_Shafer_MEA_dev_inter_network_spike_interval_mean: CCTE's Neural Network Formation Assay for Mean Inter-network Spike Interval, Shafer Lab (AID 2284047);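 on AC50: potency for a decrease in mean inter-network spike interval below DMSO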
Outline: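 Mean time between consecutive network-spike peaks, recorded extracellularly (adaptive spike detection) on DIV 5, 7, 9 and 12, summarized as trapezoidal AUC. Rat cortical cultures on MEAs dosed continuously days 0–12, re-dosed at feeds; loss-of-signal fit relative to DMSO.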

[7] = CCTE_Shafer_MEA_dev_network_spike_number: CCTE's Neural Network Formation Assay for Number of Network Spikes, Shafer Lab (AID 2284048);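 further: synchronized bursts across electrodes counted on days 5 7 9 12 and integrated as AUC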;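 on AC50: fit as a loss of signal meaning fewer network spikes than DMSO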
Outline: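 Number of network spikes (coordinated firing across electrodes) recorded on days 5, 7, 9 and 12 and summarised as area under the curve. Rat cortical cultures on MEA, continuous compound exposure with full medium/treatment exchange at DIV 5 and 9.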

[8] = CCTE_Shafer_MEA_dev_network_spike_peak: CCTE's Neural Network Formation Assay for Mean Number of Electrodes in Network Spike, Shafer Lab (AID 2284049);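 on AC50: fitted for loss of signal meaning fewer electrodes in network spikes than DMSO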
Outline: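 Rat cortical primary culture, 1.5 x 10^5 cells/well, 48-well MEA (16 electrodes/well). Dosing day 0 through DIV 12, full media/compound exchange DIV 5, 9. AxIS adaptive spike detection; AUC over days 5/7/9/12; loss-of-signal vs DMSO.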

[9] = CCTE_Shafer_MEA_dev_spike_duration_mean: CCTE's Neural Network Formation Assay for Mean Spike Duration, Shafer Lab (AID 2284051);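 further: mean network spike duration pooled as area under curve over DIV 5 to 12 recordings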;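 on AC50: potency for a decrease in mean network spike duration versus DMSO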
Outline: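 Spontaneous activity was recorded on days 5, 7, 9 and 12 from rat cortical cultures grown on microelectrode arrays and dosed continuously from day 0, with media and compound renewed after the DIV 5 and 9 recordings. Network-spike duration was collapsed by area under the curve.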

Measured: AC50

CC1=C(/C=C/C(C)=C/C=C/C(C)=C/CO)C(C)(C)CCC1
active: DIO2 (gene 1734) 47 µM

FC(F)(F)C(F)(F)C(F)(F)C(F)(F)C(F)(F)C(F)(F)CCI
not listed: DIO2 (gene 1734)
inactive: all other assays above

CN[C@H]1CC[C@@H](c2ccc(Cl)c(Cl)c2)c2ccc(S(N)(=O)=O)cc21
active: DIO2 (gene 1734) 49.3 µM

C[Si]1(C)O[Si](C)(C)O[Si](C)(C)O[Si](C)(C)O1
not listed: DIO2 (gene 1734)
inactive: all other assays above

CC=Cc1ccc(O)c(OC)c1
active: DIO2 (gene 1734) 68 µM

CC(=O)Oc1ccccc1C(=O)O
inactive: [1] | [3] | [4] | [5] | [6] | [7] | [8] | [9]
active: [4] 26.2 µM | [6] 0.0242 µM

O=c1[nH]cc(F)c(=O)[nH]1
inactive: [3] | [4] | [6]
active: [1] 1.58 µM | [2] 1.39 µM | [5] 2.82 µM | [7] 0.974 µM | [8] 1.2 µM | [9] 1.52 µM

CCCCC(CC)COC(=O)CC(C(=O)OCC(CC)CCCC)S(=O)(=O)O (stereo unspecified)
active: DIO2 (gene 1734) 85.1 µM

CCCc1cc(=O)[nH]c(=S)[nH]1
inactive: [1] | [3] | [4] | [5] | [6] | [7] | [8] | [9]
active: [2] 23.2 µM | [3] 11.7 µM | [8] 23 µM | [9] 20.7 µM

OC[C@@H](O)[C@@H](O)[C@H](O)[C@H](O)CO
not listed: DIO2 (gene 1734)
inactive: all other assays above

C=CCc1ccc(O)c(OC)c1
not listed: DIO2 (gene 1734)
inactive: all other assays above

CCCCCCCCCCCCCO
inactive: DIO2 (gene 1734)

COc1cc(-c2nc(NC(=O)c3cc4cc(C)cc(C)c4n3CC(=O)O)sc2CCC2CCCCC2)c(OC)cc1Cl
inactive: DIO2 (gene 1734)

Cc1cc(=O)[nH]c(=S)[nH]1
active: [2] 10 µM
not listed: DIO2 (gene 1734)
inactive: all other assays above

CC(C)c1ccc(C(=O)N=C(N)N)cc1S(C)(=O)=O
not listed: DIO2 (gene 1734)
inactive: all other assays above
